In experiment [1] the target is Protein kinase C gamma type (Homo sapiens) (UniProt P05129). The following applies: at 1 µM.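 Also: each value is an averaged percent inhibition of the enzyme.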
Experiment [2] addresses T1, Protein kinase C iota type (Homo sapiens) (UniProt P41743).
T1 sequence (whole entry): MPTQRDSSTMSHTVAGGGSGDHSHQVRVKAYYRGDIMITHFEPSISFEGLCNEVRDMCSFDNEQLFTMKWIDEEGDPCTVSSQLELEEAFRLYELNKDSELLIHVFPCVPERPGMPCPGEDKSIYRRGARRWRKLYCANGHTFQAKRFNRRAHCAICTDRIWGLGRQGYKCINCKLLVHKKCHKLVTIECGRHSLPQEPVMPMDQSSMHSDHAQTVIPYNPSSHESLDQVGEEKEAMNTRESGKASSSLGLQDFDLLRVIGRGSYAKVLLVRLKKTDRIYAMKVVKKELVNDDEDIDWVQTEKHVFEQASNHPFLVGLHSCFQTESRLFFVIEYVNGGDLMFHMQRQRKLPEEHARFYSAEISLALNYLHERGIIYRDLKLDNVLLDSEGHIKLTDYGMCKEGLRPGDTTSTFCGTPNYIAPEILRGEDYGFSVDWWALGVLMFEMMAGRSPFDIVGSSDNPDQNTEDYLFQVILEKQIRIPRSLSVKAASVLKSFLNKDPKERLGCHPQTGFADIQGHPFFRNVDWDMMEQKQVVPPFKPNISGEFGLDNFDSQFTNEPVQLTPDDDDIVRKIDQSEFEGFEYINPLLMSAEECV
The note with it: at 0.1 µM.

Experiment [3] deals with T1, Protein kinase C iota type (Homo sapiens). The note with it: at 1 µM.
The target of experiment [4] is Protein kinase C theta type (Homo sapiens) (UniProt Q04759). The following applies: at 0.1 µM.
Sequence of Protein kinase C theta type (Homo sapiens) (Q04759 whole entry, looked up): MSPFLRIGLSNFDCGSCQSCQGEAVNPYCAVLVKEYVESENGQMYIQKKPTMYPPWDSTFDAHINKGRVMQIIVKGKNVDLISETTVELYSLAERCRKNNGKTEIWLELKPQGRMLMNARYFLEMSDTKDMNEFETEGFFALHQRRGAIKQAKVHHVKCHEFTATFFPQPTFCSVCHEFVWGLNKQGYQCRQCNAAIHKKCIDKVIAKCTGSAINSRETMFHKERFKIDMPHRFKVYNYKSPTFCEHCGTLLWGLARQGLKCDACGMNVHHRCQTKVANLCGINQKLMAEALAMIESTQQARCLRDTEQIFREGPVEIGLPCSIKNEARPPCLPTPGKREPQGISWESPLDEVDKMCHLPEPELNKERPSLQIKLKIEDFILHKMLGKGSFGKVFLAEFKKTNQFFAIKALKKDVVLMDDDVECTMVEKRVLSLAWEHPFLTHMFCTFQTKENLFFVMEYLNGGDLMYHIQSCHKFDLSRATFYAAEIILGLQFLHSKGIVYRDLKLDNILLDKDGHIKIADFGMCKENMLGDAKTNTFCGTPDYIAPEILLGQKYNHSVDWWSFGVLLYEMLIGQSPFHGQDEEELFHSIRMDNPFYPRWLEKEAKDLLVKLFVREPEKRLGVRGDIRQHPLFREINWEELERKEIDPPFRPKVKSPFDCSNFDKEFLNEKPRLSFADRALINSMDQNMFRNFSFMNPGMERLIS
Experiment [5] shares this target. The note with it: at 1 µM.
Experiment [6] concerns the target Protein kinase C beta type (Homo sapiens) (UniProt P05771). The following applies: at 0.1 µM.
Experiment [7] has the same target. The following applies: at 1 µM.
Experiment [8] has as its target T2, Serine/threonine-protein kinase D1 (Homo sapiens) (UniProt Q15139).
T2 sequence (whole entry): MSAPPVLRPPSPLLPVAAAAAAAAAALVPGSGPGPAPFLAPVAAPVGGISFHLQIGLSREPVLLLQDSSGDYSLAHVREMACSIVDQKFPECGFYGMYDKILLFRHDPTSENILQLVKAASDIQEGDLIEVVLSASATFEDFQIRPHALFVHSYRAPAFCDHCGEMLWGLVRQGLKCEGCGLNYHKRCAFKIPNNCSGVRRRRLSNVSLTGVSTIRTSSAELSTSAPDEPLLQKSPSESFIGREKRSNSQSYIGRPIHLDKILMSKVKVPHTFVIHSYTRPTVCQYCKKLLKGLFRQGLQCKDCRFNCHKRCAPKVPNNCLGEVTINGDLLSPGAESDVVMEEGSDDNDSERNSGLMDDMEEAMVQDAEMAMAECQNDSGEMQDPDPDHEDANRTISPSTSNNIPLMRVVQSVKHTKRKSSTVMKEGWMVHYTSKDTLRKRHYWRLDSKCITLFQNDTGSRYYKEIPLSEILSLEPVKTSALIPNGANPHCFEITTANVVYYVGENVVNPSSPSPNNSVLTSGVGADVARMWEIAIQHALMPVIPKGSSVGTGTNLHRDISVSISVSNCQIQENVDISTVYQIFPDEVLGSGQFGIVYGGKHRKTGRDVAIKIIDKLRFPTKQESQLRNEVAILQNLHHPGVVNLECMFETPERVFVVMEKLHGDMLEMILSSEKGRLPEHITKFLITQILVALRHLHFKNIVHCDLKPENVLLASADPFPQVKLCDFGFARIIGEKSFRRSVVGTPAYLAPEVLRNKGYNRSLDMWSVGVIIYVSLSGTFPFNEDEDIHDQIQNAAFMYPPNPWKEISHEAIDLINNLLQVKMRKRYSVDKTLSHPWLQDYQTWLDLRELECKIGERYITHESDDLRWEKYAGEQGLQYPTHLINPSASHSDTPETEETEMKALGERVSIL
The note with it: at 0.1 µM.

Experiment [9] concerns the target T2, Serine/threonine-protein kinase D1 (Homo sapiens). The note with it: at 1 µM.
The target in experiment [10] is T3, Serine/threonine-protein kinase D2 (Homo sapiens) (UniProt Q9BZL6).
T3 sequence (whole entry): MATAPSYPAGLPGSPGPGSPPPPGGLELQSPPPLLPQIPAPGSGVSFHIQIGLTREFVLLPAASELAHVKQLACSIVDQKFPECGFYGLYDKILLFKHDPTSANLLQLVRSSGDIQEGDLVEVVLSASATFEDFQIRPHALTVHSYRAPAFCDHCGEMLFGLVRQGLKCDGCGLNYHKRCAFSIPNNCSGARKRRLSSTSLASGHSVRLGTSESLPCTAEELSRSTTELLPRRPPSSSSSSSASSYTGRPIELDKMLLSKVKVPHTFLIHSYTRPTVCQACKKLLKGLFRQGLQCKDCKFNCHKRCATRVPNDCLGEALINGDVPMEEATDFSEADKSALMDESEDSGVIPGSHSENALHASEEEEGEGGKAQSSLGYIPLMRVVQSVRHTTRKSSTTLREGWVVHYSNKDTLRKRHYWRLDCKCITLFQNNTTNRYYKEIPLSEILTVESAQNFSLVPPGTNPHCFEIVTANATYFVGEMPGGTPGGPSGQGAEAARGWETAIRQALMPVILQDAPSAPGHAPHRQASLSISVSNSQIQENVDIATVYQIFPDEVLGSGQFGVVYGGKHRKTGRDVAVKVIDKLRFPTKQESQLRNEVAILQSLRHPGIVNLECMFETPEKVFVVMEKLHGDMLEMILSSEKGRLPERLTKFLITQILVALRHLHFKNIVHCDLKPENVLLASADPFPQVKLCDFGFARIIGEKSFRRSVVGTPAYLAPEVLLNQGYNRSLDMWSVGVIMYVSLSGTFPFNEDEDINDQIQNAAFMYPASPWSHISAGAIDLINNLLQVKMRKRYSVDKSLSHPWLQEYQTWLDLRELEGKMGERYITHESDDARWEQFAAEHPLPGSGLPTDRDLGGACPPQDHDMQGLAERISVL
The note with it: at 0.1 µM.

Experiment [11] deals with T3, Serine/threonine-protein kinase D2 (Homo sapiens). The following applies: at 1 µM.
Experiment [12] addresses T4, Serine/threonine-protein kinase D3 (Homo sapiens) (UniProt O94806).
T4 sequence (whole entry): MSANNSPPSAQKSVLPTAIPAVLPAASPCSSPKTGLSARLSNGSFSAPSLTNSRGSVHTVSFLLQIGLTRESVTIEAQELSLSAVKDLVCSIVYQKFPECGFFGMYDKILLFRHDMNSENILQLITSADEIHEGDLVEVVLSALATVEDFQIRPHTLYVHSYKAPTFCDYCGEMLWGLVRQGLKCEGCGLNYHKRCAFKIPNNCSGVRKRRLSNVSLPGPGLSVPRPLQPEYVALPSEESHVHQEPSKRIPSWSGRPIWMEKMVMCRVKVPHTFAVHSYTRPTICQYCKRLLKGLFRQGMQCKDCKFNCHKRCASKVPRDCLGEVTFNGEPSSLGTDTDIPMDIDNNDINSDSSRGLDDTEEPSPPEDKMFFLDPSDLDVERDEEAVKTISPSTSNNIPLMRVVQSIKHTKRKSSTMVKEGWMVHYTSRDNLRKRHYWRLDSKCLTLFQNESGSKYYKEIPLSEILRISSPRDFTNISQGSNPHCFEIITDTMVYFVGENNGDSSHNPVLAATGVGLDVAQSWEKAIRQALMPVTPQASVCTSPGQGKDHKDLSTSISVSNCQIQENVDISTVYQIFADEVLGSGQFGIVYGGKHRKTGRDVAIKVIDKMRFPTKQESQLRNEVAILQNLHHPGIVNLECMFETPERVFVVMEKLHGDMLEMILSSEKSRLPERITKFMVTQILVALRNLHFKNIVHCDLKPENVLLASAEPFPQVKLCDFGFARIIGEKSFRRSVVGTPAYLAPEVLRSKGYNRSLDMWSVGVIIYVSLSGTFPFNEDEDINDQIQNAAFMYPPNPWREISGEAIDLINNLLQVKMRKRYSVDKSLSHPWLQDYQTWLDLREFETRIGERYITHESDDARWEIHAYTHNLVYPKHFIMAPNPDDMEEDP
The note with it: at 0.1 µM.

Experiment [13] has as its target T4, Serine/threonine-protein kinase D3 (Homo sapiens). The note with it: at 1 µM.
The target of experiment [14] is T5, cGMP-dependent protein kinase 1 (Homo sapiens) (UniProt Q13976).
T5 sequence (whole entry): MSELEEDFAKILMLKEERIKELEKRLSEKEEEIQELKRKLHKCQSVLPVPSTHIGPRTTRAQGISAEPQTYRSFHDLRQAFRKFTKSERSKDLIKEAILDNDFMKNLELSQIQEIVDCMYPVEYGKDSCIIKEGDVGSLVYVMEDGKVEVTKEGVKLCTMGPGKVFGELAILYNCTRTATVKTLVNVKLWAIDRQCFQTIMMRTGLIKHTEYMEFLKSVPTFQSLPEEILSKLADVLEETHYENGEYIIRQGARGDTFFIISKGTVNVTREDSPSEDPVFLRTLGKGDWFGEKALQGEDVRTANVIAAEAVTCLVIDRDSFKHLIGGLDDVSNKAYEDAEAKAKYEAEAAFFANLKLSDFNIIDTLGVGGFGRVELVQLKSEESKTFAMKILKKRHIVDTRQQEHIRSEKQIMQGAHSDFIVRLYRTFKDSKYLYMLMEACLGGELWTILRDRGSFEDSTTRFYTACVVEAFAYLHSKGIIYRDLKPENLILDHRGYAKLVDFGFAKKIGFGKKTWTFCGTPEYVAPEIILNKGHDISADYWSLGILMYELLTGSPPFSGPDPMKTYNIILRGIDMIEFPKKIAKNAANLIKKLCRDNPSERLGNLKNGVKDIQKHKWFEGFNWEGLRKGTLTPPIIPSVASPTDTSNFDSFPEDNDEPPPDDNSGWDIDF
The following applies: at 0.1 µM.

Experiment [15] concerns the target T5, cGMP-dependent protein kinase 1 (Homo sapiens). The following applies: at 1 µM.
Experiment [16] has as its target T6, cGMP-dependent protein kinase 2 (Homo sapiens) (UniProt Q13237).
T6 sequence (whole entry): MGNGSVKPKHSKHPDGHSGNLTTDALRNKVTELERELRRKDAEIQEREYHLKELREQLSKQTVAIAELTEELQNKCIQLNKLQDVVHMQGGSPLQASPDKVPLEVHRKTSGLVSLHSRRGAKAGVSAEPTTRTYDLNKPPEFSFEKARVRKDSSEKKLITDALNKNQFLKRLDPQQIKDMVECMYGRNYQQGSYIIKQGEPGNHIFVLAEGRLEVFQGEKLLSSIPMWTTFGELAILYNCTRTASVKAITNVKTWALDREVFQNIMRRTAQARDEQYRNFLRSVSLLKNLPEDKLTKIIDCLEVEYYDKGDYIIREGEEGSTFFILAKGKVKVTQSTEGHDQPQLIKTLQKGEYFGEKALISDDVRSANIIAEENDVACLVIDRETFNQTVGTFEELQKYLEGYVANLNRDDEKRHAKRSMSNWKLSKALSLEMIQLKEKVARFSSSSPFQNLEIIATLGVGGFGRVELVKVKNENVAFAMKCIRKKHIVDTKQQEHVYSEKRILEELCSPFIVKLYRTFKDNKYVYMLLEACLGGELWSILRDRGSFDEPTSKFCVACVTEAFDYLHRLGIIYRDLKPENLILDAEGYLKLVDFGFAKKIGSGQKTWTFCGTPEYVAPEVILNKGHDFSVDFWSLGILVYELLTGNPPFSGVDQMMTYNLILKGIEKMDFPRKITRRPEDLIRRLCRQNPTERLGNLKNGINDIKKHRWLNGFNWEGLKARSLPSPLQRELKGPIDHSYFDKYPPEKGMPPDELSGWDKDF
The note with it: at 0.1 µM.

For experiment [17], the target named is T6, cGMP-dependent protein kinase 2 (Homo sapiens). The following applies: at 1 µM.
Experiment [18] concerns the target T7, cAMP-dependent protein kinase catalytic subunit PRKX (Homo sapiens) (UniProt P51817).
T7 sequence (whole entry): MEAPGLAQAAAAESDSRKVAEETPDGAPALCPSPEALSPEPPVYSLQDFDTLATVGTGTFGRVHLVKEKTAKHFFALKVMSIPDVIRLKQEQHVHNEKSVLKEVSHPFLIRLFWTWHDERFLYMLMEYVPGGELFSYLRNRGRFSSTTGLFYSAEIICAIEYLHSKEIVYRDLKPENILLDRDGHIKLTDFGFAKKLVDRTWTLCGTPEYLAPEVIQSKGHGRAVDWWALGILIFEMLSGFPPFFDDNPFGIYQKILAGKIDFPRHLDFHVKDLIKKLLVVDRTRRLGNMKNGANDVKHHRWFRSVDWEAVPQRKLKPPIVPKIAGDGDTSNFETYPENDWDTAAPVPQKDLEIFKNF
The note with it: at 0.1 µM.

The target of experiment [19] is T7, cAMP-dependent protein kinase catalytic subunit PRKX (Homo sapiens). The note with it: at 1 µM.
In experiment [20] the target is Rho-associated protein kinase 1 (Homo sapiens) (UniProt Q13464). The note with it: at 0.1 µM.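 Also: values are mean percent inhibition of ROCK1.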
Sequence of Rho-associated protein kinase 1 (Homo sapiens) (Q13464 2-1354 limits assumed): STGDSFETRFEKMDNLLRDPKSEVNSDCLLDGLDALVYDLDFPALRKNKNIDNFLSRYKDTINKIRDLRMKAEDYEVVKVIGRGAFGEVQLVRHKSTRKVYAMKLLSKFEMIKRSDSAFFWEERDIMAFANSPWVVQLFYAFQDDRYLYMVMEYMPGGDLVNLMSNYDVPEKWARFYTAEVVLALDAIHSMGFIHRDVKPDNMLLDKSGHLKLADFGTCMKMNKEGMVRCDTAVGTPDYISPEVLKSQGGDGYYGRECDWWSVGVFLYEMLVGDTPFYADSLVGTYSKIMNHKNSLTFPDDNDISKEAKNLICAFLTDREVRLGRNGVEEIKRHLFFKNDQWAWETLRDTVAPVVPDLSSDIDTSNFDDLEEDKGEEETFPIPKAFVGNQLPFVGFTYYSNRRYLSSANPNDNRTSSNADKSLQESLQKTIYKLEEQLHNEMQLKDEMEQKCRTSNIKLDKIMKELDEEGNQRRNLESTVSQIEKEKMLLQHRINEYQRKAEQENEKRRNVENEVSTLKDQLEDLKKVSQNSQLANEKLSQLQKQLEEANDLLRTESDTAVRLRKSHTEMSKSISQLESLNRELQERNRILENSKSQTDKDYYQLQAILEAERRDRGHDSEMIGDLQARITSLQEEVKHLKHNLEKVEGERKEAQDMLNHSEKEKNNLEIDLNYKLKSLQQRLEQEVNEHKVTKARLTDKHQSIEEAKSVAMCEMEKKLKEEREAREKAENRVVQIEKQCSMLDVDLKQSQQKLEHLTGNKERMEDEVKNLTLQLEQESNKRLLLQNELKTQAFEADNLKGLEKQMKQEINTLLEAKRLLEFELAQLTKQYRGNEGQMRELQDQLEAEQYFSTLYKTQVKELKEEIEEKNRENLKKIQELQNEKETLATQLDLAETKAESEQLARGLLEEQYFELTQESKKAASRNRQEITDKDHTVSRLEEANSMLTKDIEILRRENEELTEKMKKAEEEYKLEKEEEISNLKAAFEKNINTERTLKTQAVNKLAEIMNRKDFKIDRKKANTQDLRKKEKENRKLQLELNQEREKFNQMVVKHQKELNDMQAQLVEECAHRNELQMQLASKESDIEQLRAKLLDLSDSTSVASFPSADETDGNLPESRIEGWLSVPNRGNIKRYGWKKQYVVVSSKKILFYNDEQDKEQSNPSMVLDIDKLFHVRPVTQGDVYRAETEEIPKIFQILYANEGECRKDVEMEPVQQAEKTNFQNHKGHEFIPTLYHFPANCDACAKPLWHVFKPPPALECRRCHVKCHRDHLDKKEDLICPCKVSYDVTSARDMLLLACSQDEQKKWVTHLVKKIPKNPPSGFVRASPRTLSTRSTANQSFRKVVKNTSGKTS

This is an account of results in ChEMBL document CHEMBL1961873, “Compounds: GSK PKIS; Assays: Nanosyn kinase panel” (2012).

Sequence of Protein kinase C beta type (Homo sapiens) (P05771 2-671 limits assumed): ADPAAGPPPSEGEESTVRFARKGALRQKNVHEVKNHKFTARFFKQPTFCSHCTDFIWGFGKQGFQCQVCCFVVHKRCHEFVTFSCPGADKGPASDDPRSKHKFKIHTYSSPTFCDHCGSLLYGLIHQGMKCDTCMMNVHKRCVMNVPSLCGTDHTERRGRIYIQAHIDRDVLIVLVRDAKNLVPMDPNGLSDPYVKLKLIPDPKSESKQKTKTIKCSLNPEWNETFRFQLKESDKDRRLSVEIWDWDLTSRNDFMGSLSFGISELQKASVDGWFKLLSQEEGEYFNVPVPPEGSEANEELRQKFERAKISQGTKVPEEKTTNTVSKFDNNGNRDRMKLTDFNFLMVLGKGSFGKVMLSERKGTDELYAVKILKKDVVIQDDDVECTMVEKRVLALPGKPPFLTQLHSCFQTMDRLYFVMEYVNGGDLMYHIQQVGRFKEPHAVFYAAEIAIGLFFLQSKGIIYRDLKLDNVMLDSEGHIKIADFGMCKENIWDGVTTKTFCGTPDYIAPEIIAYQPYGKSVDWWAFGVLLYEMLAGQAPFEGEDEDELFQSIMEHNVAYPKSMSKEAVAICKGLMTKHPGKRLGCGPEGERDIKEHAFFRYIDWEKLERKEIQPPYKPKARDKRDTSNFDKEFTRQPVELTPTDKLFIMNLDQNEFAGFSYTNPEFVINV

As for `COc1cccc(-c2c[nH]c3c(N/N=C/c4ccncc4)ncnc23)c1`, the inhibition (in general, the relative decrease from the control value, in per cent) was 7.65% in experiment [1]; 4.1% in [2]; 20.3% in experiment [3]; 0.91% in experiment [4]; 0.99% in experiment [5]; 1.66% in [6]. The inhibition in [7] was determined as 5.79%; in [8], 1.3%; in [9], 6.07%; in experiment [10], 1.26%; in [11], 5.96%; in [12] it was 1.85%. For the same compound, the inhibition in experiment [13] worked out at 5.38%; in experiment [14], 2.91%; in experiment [15], 4.69%; in [16], 1.71%; in experiment [17] it was 8.58%; in experiment [18], 1.13%. Moreover, the inhibition in experiment [19] is -0.16%; in [20], 1.94%.
